Reference: the supplement of paper PMC10515830
Structures can show the parent of a compound that is named as a salt.

Legend:
Conditions in all cases: 10 µM; exposure time 6 h
[1] = test system: Danio rerio larvae (5 dpf); assay: difference in excitability vs DMSO (percentage points); higher = more excitable than DMSO
Summary of the method: (§1)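 In 96-well plates, 48 wild-type zebrafish larvae aged 5 dpf per compound received 100 µL egg water with library compound at 10 µM final for 6 h. Three hours into this, a 3-h programme of moving lines and 100 ms, 400Hz tones ran at 28.5 ℃ while plates were photographed every 6 s. Z-LaP Tracker scored the behaviours, and each is given as the compound mean minus the vehicle control mean in percentage points.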

[2] = test system: Danio rerio larvae (5 dpf); assay: difference in startle response vs DMSO (percentage points); higher = stronger startle than DMSO
Summary of the method: as §1

[3] = test system: Danio rerio larvae (5 dpf); assay: difference in activity during first hour vs DMSO (percentage points); higher = more activity than DMSO
Summary of the method: as §1

[4] = test system: Danio rerio larvae (5 dpf); assay: difference in habituation to acoustic stimuli vs DMSO (percentage points); higher = more habituation than DMSO
Summary of the method: as §1

[5] = test system: Danio rerio larvae (5 dpf); assay: difference in combined optomotor response to red, green and blue moving lines vs DMSO (percentage points); higher = stronger optomotor response than DMSO
Summary of the method: as §1

SMILES: Nc1nc(CC(=O)Nc2ccc(CCNC[C@H](O)c3ccccc3)cc2)cs1 [Mirabegron]
- difference in excitability [1]: 15.7
- difference in startle response [2]: -0.811
- difference in activity during first hour [3]: 3.64
- difference in habituation to acoustic stimuli [4]: -4.56
- difference [5]: 3.08

SMILES: COc1cc(NC(C)CCCN)c2ncccc2c1 (stereo not given) [Primaquine (phosphate)]
- difference in excitability [1]: 23.1
- difference in startle response [2]: -5.2
- difference in activity during first hour [3]: 2.45
- difference in habituation to acoustic stimuli [4]: -4.94
- difference [5]: -0.724

SMILES: O=C(O)c1ccc(-n2nc(-c3ccccc3O)nc2-c2ccccc2O)cc1 [Deferasirox]
- difference in excitability [1]: 1.98
- difference in startle response [2]: -2.31
- difference in activity during first hour [3]: 17.7
- difference in habituation to acoustic stimuli [4]: 2.04
- difference [5]: 5.07

SMILES: CNCCC(Oc1ccc(C(F)(F)F)cc1)c1ccccc1 (stereo not given) [Fluoxetine (hydrochloride)]
- difference in excitability [1]: 2.79
- difference in startle response [2]: -8.12
- difference in activity during first hour [3]: -19.3
- difference in habituation to acoustic stimuli [4]: -5.89
- difference [5]: -6.12

SMILES: NC(=O)c1ncn([C@@H]2O[C@H](CO)[C@@H](O)[C@H]2O)n1 [Ribavirin]
- difference in excitability [1]: 3.64
- difference in startle response [2]: -0.473
- difference in activity during first hour [3]: 21.8
- difference in habituation to acoustic stimuli [4]: -4.01
- difference [5]: 5.68

SMILES: OCCN(CCO)c1nc(N2CCCCC2)c2nc(N(CCO)CCO)nc(N3CCCCC3)c2n1 [Dipyridamole]
- difference in excitability [1]: 1.25
- difference in startle response [2]: 3.31
- difference in activity during first hour [3]: 10.2
- difference in habituation to acoustic stimuli [4]: -3.82
- difference [5]: 6.89

SMILES: NCCCC(N)(C(=O)O)C(F)F (racemic) [DL-α-Difluoromethylornithine (hydrochloride hydrate)]
- difference in excitability [1]: -2.42
- difference in startle response [2]: -3.99
- difference in activity during first hour [3]: 10.2
- difference in habituation to acoustic stimuli [4]: 2.49
- difference [5]: 2.05

SMILES: CCOc1ccc(Cc2cc([C@]34OC[C@](CO)(O3)[C@@H](O)[C@H](O)[C@H]4O)ccc2Cl)cc1 [Ertugliflozin]
- difference in excitability [1]: 0.00277
- difference in startle response [2]: -5.35
- difference in activity during first hour [3]: 3.38
- difference in habituation to acoustic stimuli [4]: 4.89
- difference [5]: 1.51

SMILES: C[C@H]1C[C@H]2[C@@H]3CCC4=CC(=O)C=C[C@]4(C)[C@@]3(F)[C@@H](O)C[C@]2(C)[C@@]1(O)C(=O)CO [Betamethasone]
- difference in excitability [1]: 19.9
- difference in startle response [2]: 8.22
- difference in activity during first hour [3]: -16.1
- difference in habituation to acoustic stimuli [4]: 3.7
- difference [5]: 5.5

SMILES: N=C(N)NCCCC[C@@H]1NC(=O)CCSSC[C@@H](C(N)=O)NC(=O)[C@@H]2CCCN2C(=O)[C@H](Cc2c[nH]c3ccccc23)NC(=O)[C@H](CC(=O)O)NC(=O)CNC1=O [Eptifibatide]
- difference in excitability [1]: 10.9
- difference in startle response [2]: 3.19
- difference in activity during first hour [3]: 5.64
- difference in habituation to acoustic stimuli [4]: -3.64
- difference [5]: 2.85

SMILES: CC(C)C[C@H](NC(=O)CNC(=O)c1cc(Cl)ccc1Cl)B1OC(=O)C(CC(=O)O)(CC(=O)O)O1
- difference in excitability [1]: -1.67
- difference in startle response [2]: 1.83
- difference in activity during first hour [3]: 2.45
- difference in habituation to acoustic stimuli [4]: 4.21
- difference [5]: 5.88

SMILES: COc1ccc(CC(C)NCC(O)c2ccc(O)c(NC=O)c2)cc1 (stereo not given) [Formoterol (hemifumarate hydrate)]
- difference in excitability [1]: 9.74
- difference in startle response [2]: -13.1
- difference in activity during first hour [3]: 49.1
- difference in habituation to acoustic stimuli [4]: -7.8
- difference [5]: 1.18

SMILES: O=C(c1ccc(F)c(F)c1Nc1ccc(I)cc1F)N1CC(O)([C@@H]2CCCCN2)C1 [Cobimetinib]
- difference in excitability [1]: 22.7
- difference in startle response [2]: -2.69
- difference in activity during first hour [3]: 0.0371
- difference in habituation to acoustic stimuli [4]: 0.214
- difference [5]: 2.37

SMILES: CC(=O)CC(c1ccccc1)c1c(O)c2ccccc2oc1=O (racemic) [(±)-Warfarin]
- difference in excitability [1]: 7.35
- difference in startle response [2]: -1.45
- difference in activity during first hour [3]: -0.141
- difference in habituation to acoustic stimuli [4]: -3.9
- difference [5]: -1.34

SMILES: NC(=O)N1c2ccccc2CC(=O)c2ccccc21 [Oxcarbazepine]
- difference in excitability [1]: -3.21
- difference in startle response [2]: 8.33
- difference in activity during first hour [3]: 10.1
- difference in habituation to acoustic stimuli [4]: 0.525
- difference [5]: 8.73

SMILES: CN1CCN2c3ncccc3Cc3ccccc3C2C1 (stereo not given) [Mirtazapine]
- difference in excitability [1]: -3.43
- difference in startle response [2]: 3.21
- difference in activity during first hour [3]: 17.5
- difference in habituation to acoustic stimuli [4]: -1.46
- difference [5]: -7.5

SMILES: CO/N=C(\C(=O)N[C@@H]1C(=O)N2C(C(=O)O)=C(COC(C)=O)CS[C@H]12)c1csc(N)n1 [Cefotaxime (sodium salt)]
- difference in excitability [1]: 0.947
- difference in startle response [2]: 0.752
- difference in activity during first hour [3]: 4.74
- difference in habituation to acoustic stimuli [4]: 6.08
- difference [5]: 3.19

SMILES: Cc1c(OCC(F)(F)F)ccnc1C[S@@+]([O-])c1nc2ccccc2[nH]1 [(R)-Lansoprazole]
- difference in excitability [1]: 7.16
- difference in startle response [2]: 4.39
- difference in activity during first hour [3]: 7.03
- difference in habituation to acoustic stimuli [4]: -1.38
- difference [5]: 1.12

SMILES: CC(C)(S)[C@@H](N)C(=O)O [Penicillamine]
- difference in excitability [1]: 1.99
- difference in startle response [2]: 3.43
- difference in activity during first hour [3]: -11.2
- difference in habituation to acoustic stimuli [4]: 6.31
- difference [5]: 4.5

SMILES: NC[C@@H]1O[C@@H](O[C@H]2[C@H](O)[C@@H](O[C@H]3O[C@H](CO)[C@@H](O)[C@H](N)[C@H]3O)[C@H](N)C[C@@H]2N)[C@@H](O)[C@H](O)[C@H]1O [Kanamycin A (sulfate)]
- difference in excitability [1]: 8.55
- difference in startle response [2]: -4.02
- difference in activity during first hour [3]: 4.22
- difference in habituation to acoustic stimuli [4]: 3.45
- difference [5]: 4.39

SMILES: COc1cc2ncnc(Nc3ccc(F)c(Cl)c3)c2cc1NC(=O)/C=C/CN1CCCCC1
- difference in excitability [1]: 16.4
- difference in startle response [2]: 0.667
- difference in activity during first hour [3]: -10.7
- difference in habituation to acoustic stimuli [4]: -0.587
- difference [5]: 6.72

SMILES: CC(=O)Oc1cc2c(s1)CCN(C(C(=O)C1CC1)c1ccccc1F)C2 (stereo not given) [Prasugrel]
- difference in excitability [1]: -1.17
- difference in startle response [2]: 0.187
- difference in activity during first hour [3]: -0.362
- difference in habituation to acoustic stimuli [4]: 8.33
- difference [5]: 9.86

SMILES: O=C(O)C[C@H](O)C[C@H](O)/C=C/c1c(C2CC2)nc2ccccc2c1-c1ccc(F)cc1 [Pitavastatin (calcium salt)]
- difference in excitability [1]: 10.2
- difference in startle response [2]: -3.29
- difference in activity during first hour [3]: 4.76
- difference in habituation to acoustic stimuli [4]: -3.94
- difference [5]: 13.1

SMILES: CC1(C)O[C@@H]2C[C@H]3[C@@H]4CCC5=CC(=O)C=C[C@]5(C)[C@H]4[C@@H](O)C[C@]3(C)[C@]2(C(=O)CO)O1 [Desonide]
- difference in excitability [1]: -1.81
- difference in startle response [2]: -1.62
- difference in activity during first hour [3]: 0.404
- difference in habituation to acoustic stimuli [4]: 6.53
- difference [5]: 1.67

SMILES: CCCCCCCCCCCCCCCCCCCCCCO [Docosanol]
- difference in excitability [1]: 3.23
- difference in startle response [2]: 1.61
- difference in activity during first hour [3]: -0.528
- difference in habituation to acoustic stimuli [4]: -2.06
- difference [5]: 0.854

SMILES: CC[C@@H]1/C=C(\C)C[C@H](C)C[C@H](OC)[C@H]2O[C@@](O)(C(=O)C(=O)N3CCCC[C@H]3C(=O)O[C@H](/C(C)=C/[C@@H]3CC[C@H](Cl)[C@H](OC)C3)[C@H](C)[C@@H](O)CC1=O)[C@H](C)C[C@@H]2OC [Pimecrolimus]
- difference in excitability [1]: 12
- difference in startle response [2]: -9.07
- difference in activity during first hour [3]: 23
- difference in habituation to acoustic stimuli [4]: -1.18
- difference [5]: -12.6

SMILES: CN(C)c1ccc(O)c2c1C[C@H]1C[C@H]3[C@H](N(C)C)C(O)=C(C(N)=O)C(=O)[C@@]3(O)C(O)=C1C2=O [Minocycline (hydrochloride hydrate)]
- difference in excitability [1]: 3.95
- difference in startle response [2]: -2.06
- difference in activity during first hour [3]: 13.3
- difference in habituation to acoustic stimuli [4]: 8.03
- difference [5]: -2.24
